# Test results published in paper PMC5540273 (PLoS ONE, 2017).
# Test system: MAP3K4
# Details: concentration: 1 μM, replicates: in singlicate; n = 1
# 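Note: KINOMEscan kinase panel screen.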
row,SMILES,%Inh
1,CNc1nccc(-c2c(-c3ccc(F)cc3)ncn2C2CCN(C)CC2)n1 [SB-222903],0%
2,CCn1c(-c2ccncc2)nc2cnccc21 [SB-735216],23%
3,Clc1cc(Nc2ncnc3cc[nH]c23)ccc1OCc1ccccn1,10%
4,CN1CCC(n2cnc(-c3ccc(F)cc3)c2-c2ccnc(NC3CCNCC3)n2)CC1 [SB-229482],1%
5,Fc1ccc(-c2ncn(CCCNCc3ccccc3)c2-c2ccncc2)cc1,7%
6,Cc1ccc(NC(=O)c2cccc(C#N)c2)cc1-c1ccc(C(=O)Nc2ccncc2)cc1 [GSK1398463],35%
7,O=C(c1ccc(-c2cc(-c3c[nH]nc3-c3ccccn3)ccn2)cc1)N1CCCC1 [GW792479],25%
8,Cl.c1ccc(Cn2ccc3cc(Nc4ncnc5ccccc45)ccc32)cc1 [GW275568],5%
9,CS(=O)(=O)CCNCc1ccc(-c2ccc3ncnc(Nc4ccc(OCc5ccccc5)c(Cl)c4)c3c2)o1.Cl [GW574783],0%
10,CCC(CC)(CC)n1cnc2c(N)ncnc21 [SKF-97620],0%
11,CC(C)(C)OC(=O)NC1CCCN(c2cc(-c3ccc4c(N)n[nH]c4c3)nc(N)n2)C1 (stereo not drawn) [GSK2286096],17%
12,O=C(Nc1ccccc1F)NC1CCN(c2ccnc(Nc3ccc(F)cc3)n2)C1 (stereo not drawn) [GSK1379722],14%
13,Cl.c1ccc(Cn2ncc3cc(Nc4ncnc5ccccc45)ccc32)cc1 [GW273749],0%
14,CC(=O)Nc1n[nH]c2ncc(-c3ccccc3)cc12 [SB-548492],11%
15,Cc1cc(N2CCC(NS(=O)(=O)c3ccc(F)cc3)CC2)nc(Nc2cccc(C#N)c2)n1.O=C(O)C(F)(F)F [GSK1653537],40%
16,N#Cc1ccc(Oc2ccc(Nc3ncnc4cc[nH]c34)cc2Cl)cc1,9%
17,CCc1nc(-c2cccc(N(C)S(=O)(=O)c3ccccc3)c2)c(-c2ccnc(Nc3ccc(N4CCN(C(C)=O)CC4)nc3)n2)s1 [GSK1645895],18%
18,CNc1nccc(-c2c(-c3ccc(F)cc3)ncn2CCCN2CCOCC2)n1 [SB-222516],17%

row,SMILES,%Inh
1,Cc1ccc(C)c(NC(=O)NCCNc2ccnc(Nc3ccc(F)cc3)n2)c1 [GSK1379878],0%
2,Cc1cccc(-c2nc(Nc3ccc4[nH]nnc4c3)c3ccccc3n2)n1 [GW867587],0%
3,COc1ccc(Nc2nccc(N3CCC(NC(=O)c4cccc(NC(C)=O)c4)C3)n2)cc1 (stereo not drawn) [GSK1379732],0%
4,CSc1ccc(NC2=C(c3ccccc3Cl)C(=O)NC2=O)cc1 [SB-342411],30%
5,C[C@@H]1CCN(C(=O)CO)C[C@@H]1N(C)c1ncnc2[nH]ccc12,5%
6,CSc1nn2c(=O)cc(N3CCOCC3)nc2n1Cc1cccc(Cl)c1Cl [GSK2347225],31%
7,COc1ccc(-c2oc3ncnc(N)c3c2-c2ccc(OC)cc2)cc1 [SB-589132],0%
8,COc1ccc(NC(=O)c2ccc(-c3cc(-c4nnc(C)o4)ccc3C)cc2)cc1 [GW595885],20%
9,COC(=O)c1c(-c2ccccc2)c2cc(Cl)ccc2c(=O)n1Cc1ccc(S(C)(=O)=O)cc1,0%
10,CS(=O)(=O)CCNCc1nc(-c2ccc3ncnc(Nc4ccc(OCc5cccc(F)c5)c(Cl)c4)c3c2)cs1.Cl [GW583340],4%
11,Cc1ccc(O)cc1Nc1cc(C(F)(F)F)nc2ccc(-c3ccncc3)cc12 [GW630823],0%
12,Nc1nc(-c2ccc3c(N)n[nH]c3c2)cc(N2CCC[C@@H](C(=O)Nc3ccccc3)C2)n1.O=C(O)C(F)(F)F.O=C(O)C(F)(F)F [GSK2288359],28%
13,CN1c2ccc(-c3ccc(C(=O)NCCO)cc3)cc2-c2[nH]ncc2S1(=O)=O,0%
14,Oc1ccc2ncnc(Nc3ccc(OCc4ccccc4)cc3)c2c1 [GI262866],2%
15,Nc1nc(-c2ccccn2)c(-c2ccnc3ccccc23)s1 [GW548057],4%
16,FC(F)(F)c1ccc(-c2cc(-c3c[nH]nc3-c3ccccn3)ccn2)cc1 [GW599550],0%
17,Cn1cc(-c2ccc3c(c2)CCN3C(=O)Cc2cccc(C(F)(F)F)c2)c2c(N)ncnc21 [GSK2606414],12%
18,NC(=O)c1sc(-n2cnc3ccccc32)cc1OCc1ccccc1F [GSK1024306],23%

# Test system: MAP4K2
# Details: concentration: 1 μM, replicates: in singlicate; n = 1
row,SMILES,%Inh
1,CNc1nccc(-c2c(-c3ccc(F)cc3)ncn2C2CCN(C)CC2)n1 [SB-222903],0%
2,CCn1c(-c2ccncc2)nc2cnccc21 [SB-735216],12%
3,Clc1cc(Nc2ncnc3cc[nH]c23)ccc1OCc1ccccn1,0%
4,CN1CCC(n2cnc(-c3ccc(F)cc3)c2-c2ccnc(NC3CCNCC3)n2)CC1 [SB-229482],12%
5,Fc1ccc(-c2ncn(CCCNCc3ccccc3)c2-c2ccncc2)cc1,14%
6,Cc1ccc(NC(=O)c2cccc(C#N)c2)cc1-c1ccc(C(=O)Nc2ccncc2)cc1 [GSK1398463],0%
7,O=C(c1ccc(-c2cc(-c3c[nH]nc3-c3ccccn3)ccn2)cc1)N1CCCC1 [GW792479],0%
8,Cl.c1ccc(Cn2ccc3cc(Nc4ncnc5ccccc45)ccc32)cc1 [GW275568],0%
9,CS(=O)(=O)CCNCc1ccc(-c2ccc3ncnc(Nc4ccc(OCc5ccccc5)c(Cl)c4)c3c2)o1.Cl [GW574783],0%
10,CCC(CC)(CC)n1cnc2c(N)ncnc21 [SKF-97620],25%
11,CC(C)(C)OC(=O)NC1CCCN(c2cc(-c3ccc4c(N)n[nH]c4c3)nc(N)n2)C1 (stereo not drawn) [GSK2286096],0%
12,O=C(Nc1ccccc1F)NC1CCN(c2ccnc(Nc3ccc(F)cc3)n2)C1 (stereo not drawn) [GSK1379722],0%
13,Cl.c1ccc(Cn2ncc3cc(Nc4ncnc5ccccc45)ccc32)cc1 [GW273749],0%
14,CC(=O)Nc1n[nH]c2ncc(-c3ccccc3)cc12 [SB-548492],25%
15,Cc1cc(N2CCC(NS(=O)(=O)c3ccc(F)cc3)CC2)nc(Nc2cccc(C#N)c2)n1.O=C(O)C(F)(F)F [GSK1653537],0%
16,N#Cc1ccc(Oc2ccc(Nc3ncnc4cc[nH]c34)cc2Cl)cc1,0%
17,CCc1nc(-c2cccc(N(C)S(=O)(=O)c3ccccc3)c2)c(-c2ccnc(Nc3ccc(N4CCN(C(C)=O)CC4)nc3)n2)s1 [GSK1645895],0%
18,CNc1nccc(-c2c(-c3ccc(F)cc3)ncn2CCCN2CCOCC2)n1 [SB-222516],0%

row,SMILES,%Inh
1,Cc1ccc(C)c(NC(=O)NCCNc2ccnc(Nc3ccc(F)cc3)n2)c1 [GSK1379878],0%
2,Cc1cccc(-c2nc(Nc3ccc4[nH]nnc4c3)c3ccccc3n2)n1 [GW867587],0%
3,COc1ccc(Nc2nccc(N3CCC(NC(=O)c4cccc(NC(C)=O)c4)C3)n2)cc1 (stereo not drawn) [GSK1379732],0%
4,CSc1ccc(NC2=C(c3ccccc3Cl)C(=O)NC2=O)cc1 [SB-342411],0%
5,C[C@@H]1CCN(C(=O)CO)C[C@@H]1N(C)c1ncnc2[nH]ccc12,0%
6,CSc1nn2c(=O)cc(N3CCOCC3)nc2n1Cc1cccc(Cl)c1Cl [GSK2347225],0%
7,COc1ccc(-c2oc3ncnc(N)c3c2-c2ccc(OC)cc2)cc1 [SB-589132],0%
8,COc1ccc(NC(=O)c2ccc(-c3cc(-c4nnc(C)o4)ccc3C)cc2)cc1 [GW595885],0%
9,COC(=O)c1c(-c2ccccc2)c2cc(Cl)ccc2c(=O)n1Cc1ccc(S(C)(=O)=O)cc1,3%
10,CS(=O)(=O)CCNCc1nc(-c2ccc3ncnc(Nc4ccc(OCc5cccc(F)c5)c(Cl)c4)c3c2)cs1.Cl [GW583340],0%
11,Cc1ccc(O)cc1Nc1cc(C(F)(F)F)nc2ccc(-c3ccncc3)cc12 [GW630823],0%
12,Nc1nc(-c2ccc3c(N)n[nH]c3c2)cc(N2CCC[C@@H](C(=O)Nc3ccccc3)C2)n1.O=C(O)C(F)(F)F.O=C(O)C(F)(F)F [GSK2288359],0%
13,CN1c2ccc(-c3ccc(C(=O)NCCO)cc3)cc2-c2[nH]ncc2S1(=O)=O,26%
14,Oc1ccc2ncnc(Nc3ccc(OCc4ccccc4)cc3)c2c1 [GI262866],0%
15,Nc1nc(-c2ccccn2)c(-c2ccnc3ccccc23)s1 [GW548057],0%
16,FC(F)(F)c1ccc(-c2cc(-c3c[nH]nc3-c3ccccn3)ccn2)cc1 [GW599550],0%
17,Cn1cc(-c2ccc3c(c2)CCN3C(=O)Cc2cccc(C(F)(F)F)c2)c2c(N)ncnc21 [GSK2606414],0%
18,NC(=O)c1sc(-n2cnc3ccccc32)cc1OCc1ccccc1F [GSK1024306],0%
